The list is not random: actives were taken first. Their share in the collection is about 1.6%.
KCNQ2 block: blocks the rat KCNQ2 potassium channel; B-score at 10 µM; O88943; CHO-K1 KCNQ2, FluxOR thallium flux, 20 min; stronger effect = lower value; 310,000 tested, 1.1% active;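 active = fluorescence ratio B-score at most minus 3 library SDs, with starting brightness B-score within 2 library SDs, cut at about -5.5 in these data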
KCNQ2 pot: potentiators of rat KCNQ2 potassium channel. B-score at 10 µM. 310,000 tested, 0.54% active. CHO-K1 KCNQ2, FluxOR thallium flux fluorescence; stronger effect = higher value. O88943;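 active = fluorescence ratio B-score at least 3 SD of library B-scores, with initial fluorescence B-score within 3 of them, cut at about 5.3 in these data; same plate scores as AID 2156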;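 also: B-score of peak minus minimum over baseline fluorescence ratio after K+ and Tl+ stimulus; positive B-score means potentiation of KCNQ2 with more thallium influx and brighter signal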
Kir21 conf inh: confirmation of mouse Kir2.1 potassium channel inhibitors; shares compounds with KCNQ2 pot; Kir2.1-expressing cells, FluxOR thallium flux fluorescence; stronger effect = lower value; Tl flux remaining, % of negative control (stronger effect = lower value), % at 10 µM; 2,300 tested, 41% active;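 active = Primary-screen hit whose thallium flux fell at least 3 control SD below untreated wells in both duplicates, with normal baseline fluorescence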;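 also: 0% = blank wells without stimulus and 100% = stimulated no-compound controls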
HEK293 Tl flux: alters thallium flux in parental HEK293 cells, Kir2.1 counter-screen; shares compounds with KCNQ2 pot; FluxOR thallium flux fluorescence; 0% = unstimulated blank wells; FluxOR signal as % of negative control (100 = no effect), % at 10 µM; 2,300 tested, 19% active; AID 2105;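 active = dye signal at least 3 control SD above or below untreated wells in both duplicates, raw fluorescence within 3, either direction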;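 also: percent is based on the flux ratio of peak minus minimum fluorescence over baseline F0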
CHO-K1 Tl ctr: alters thallium flux in parental CHO-K1 cells, KCNQ2 counter-screen; 1,200 tested, 43% active; FluxOR thallium flux fluorescence; zero = vehicle mean+3SD, 100% = vehicle-minus-blank window; shares compounds with KCNQ2 pot; activity increase over 3SD of controls, % at 10 µM;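 active = signal rise of at least 3 SD above the untreated control mean, in both duplicate wells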;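 also: counter screen of KCNQ2 potentiator hits so any rise reflects channel-independent effects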
KCNQ1 pot spec: selectivity of KCNQ2 potentiators: effect on human KCNQ1; shares compounds with KCNQ2 pot; CHO KCNQ1 stable, FluxOR thallium flux fluorescence; beyond 3SD, as % of vehicle-control signal; activation over 3SD threshold, % at 10 µM; 1,200 tested, 28% active; AID 2283;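 active = fluorescence ratio rise of at least 3 SD of vehicle wells above their mean, in both replicate wells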;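 also: 0% = vehicle mean plus 3 SD and 100% = vehicle minus unstimulated blank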
KCNQ2 pot confirm: confirmation of rat KCNQ2 potassium channel potentiators. potentiation, less the hit threshold, % at 10 µM. CHO-KCNQ2 cells, FluxOR thallium flux fluorescence. shares compounds with KCNQ2 pot. 1,200 tested, 68% active. AID 2287;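 active = fluorescence ratio rising 3 SD or more over the vehicle control mean in both replicates, plus primary screen hit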;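 also: peak minus minimum thallium fluorescence divided by baseline after K/Tl stimulus; 0% = vehicle mean plus 3 SD and 100% = vehicle minus unstimulated blank difference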
Kir2-1 sel: tests whether KCNQ2 potentiators also affect mouse Kir2.1. 1,200 tested, 2% active. HEK293 Kir2.1, FluxOR thallium flux fluorescence. activity over 3SD threshold, % at 10 µM. shares compounds with KCNQ2 pot. AID 2345;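 active = fluorescence ratio rise of at least 3 SD above the vehicle-control mean, seen in both replicates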;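 also: 0% = vehicle mean plus 3 SD and 100% = vehicle minus no-stimulus blank window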
KCNQ2 W236L pot: KCNQ2 potentiators acting on retigabine-insensitive rat KCNQ2 W236L mutant. current increase over 3SD of negative controls (%), stronger effect = higher value, % at 25 µM. 940 tested, 10% active. shares compounds with KCNQ2 pot. CHO KCNQ2-W236L, automated patch clamp current;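 active = current increase at least 3 SD of the untreated controls above them in both duplicate recordings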
Target sequence (O88943 whole entry W236L, looked up): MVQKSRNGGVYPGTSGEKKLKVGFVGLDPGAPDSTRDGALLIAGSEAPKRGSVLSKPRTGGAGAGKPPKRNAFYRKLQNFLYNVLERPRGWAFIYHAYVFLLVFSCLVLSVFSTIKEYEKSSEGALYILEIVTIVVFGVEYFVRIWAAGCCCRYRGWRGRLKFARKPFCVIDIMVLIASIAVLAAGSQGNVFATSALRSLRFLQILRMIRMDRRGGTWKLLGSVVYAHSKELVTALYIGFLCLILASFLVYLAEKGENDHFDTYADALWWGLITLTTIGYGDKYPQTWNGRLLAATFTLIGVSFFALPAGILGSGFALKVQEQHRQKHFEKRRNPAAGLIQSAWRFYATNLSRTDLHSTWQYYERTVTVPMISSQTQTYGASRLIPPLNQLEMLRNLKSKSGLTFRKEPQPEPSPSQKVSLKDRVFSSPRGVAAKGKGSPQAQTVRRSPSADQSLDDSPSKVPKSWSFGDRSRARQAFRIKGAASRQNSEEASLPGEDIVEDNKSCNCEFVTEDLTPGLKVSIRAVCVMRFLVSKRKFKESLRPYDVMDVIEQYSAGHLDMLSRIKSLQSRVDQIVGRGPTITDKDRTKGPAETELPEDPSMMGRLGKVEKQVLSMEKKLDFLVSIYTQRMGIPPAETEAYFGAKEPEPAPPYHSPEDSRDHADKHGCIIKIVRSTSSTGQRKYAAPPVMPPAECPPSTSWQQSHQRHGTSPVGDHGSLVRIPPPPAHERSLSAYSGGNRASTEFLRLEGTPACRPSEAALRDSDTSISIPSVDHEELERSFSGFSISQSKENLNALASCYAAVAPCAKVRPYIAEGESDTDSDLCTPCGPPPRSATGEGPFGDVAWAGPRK
Active calls of the source: *; i = inactive; x = not tested or not shown.

SMILES	KCNQ2 block	KCNQ2 pot	Kir21 conf inh	HEK293 Tl flux	CHO-K1 Tl ctr	KCNQ1 pot spec	KCNQ2 pot confirm	Kir2-1 sel	KCNQ2 W236L pot
O=C(NCCCN1CCOCC1)C(=O)N/N=C/c1ccc2c(c1)OCO2	i	x	x	x	x	x	x	x	x
c1cnc(SCCOc2cccc3ccccc23)nc1	i	x	x	x	x	x	x	x	x
CCC(CC)NC(=O)c1ccccc1Oc1ccccc1	i	x	55%*	i	x	x	x	x	x
O=C(CSc1nc2ccccc2[nH]1)N1CCCCC1	i	0.33	x	x	x	x	x	x	x
COc1ccc(C2CC(c3cccs3)=NN2S(C)(=O)=O)cc1 (configuration not stated)	i	0.71	x	x	x	x	x	x	x
O=C(c1cccs1)N1CCC(c2nc3c(nnn3Cc3ccccc3Cl)c(=O)[nH]2)CC1	i	0.13	x	x	x	x	x	x	x
CCN(CC)CC#CCC(O)(c1ccccc1)c1ccccc1	i	x	x	x	x	x	x	x	x
CC1CCCN(C(C(=O)Nc2ccc3c(c2)OCCO3)c2ccccc2)C1 (configuration not stated)	i	x	x	x	x	x	x	x	x
CCOc1ccc(S(=O)(=O)N2CCC(C(=O)NCCc3ccccc3)CC2)cc1	i	x	x	x	x	x	x	x	x
Cc1ccccc1OC(C)C(=O)NCCC1=CCCCC1 (configuration not stated)	-5.9*	-5.9	38%*	i	x	x	x	x	x
Cn1/c(=N\NC(=O)C2CCCCC2)sc2ccccc21	i	9.9*	i	i	-21	-9	0.0*	-31	i
O=[N+]([O-])c1ccccc1S(=O)(=O)N1CCCc2ccccc21	i	x	x	x	x	x	x	x	x
CCOC(CCNC(=O)c1cn(CCOC)c(=O)c2c1c1ccccc1n2C)OCC	i	x	x	x	x	x	x	x	x
Cc1cccc([C@@H]2[C@@H]3C(=O)N(Cc4ccccc4)C(=O)[C@@H]3[C@]3(Cc4ccc(Cl)cc4)C(=O)N(c4ccc(Br)cc4)C(=O)N23)c1	i	1.7	x	x	x	x	x	x	x
CCCCCCNC(=O)CC(c1ccccc1)c1cc(Br)ccc1O (configuration not stated)	i	29*	i	i	-3	-28	64*	-43	i
COc1ccc(C(=O)NC(=S)N(Cc2ccccc2)Cc2ccccc2)cc1	i	19*	i	199%*	136*	-6	-1	-28	i
CN(Cc1ccccc1)CC(O)COc1ccc(CNCc2ccc(Cl)s2)cc1 (configuration not stated)	i	x	24%*	i	x	x	x	x	x
Cc1nnc(NC(=O)c2nc(S(=O)(=O)Cc3ccccc3C)ncc2Cl)s1	i	12*	i	i	-14	62*	77*	-41	35%*
O=C(COC(=O)c1ccc([N+](=O)[O-])o1)Nc1cccc(S(=O)(=O)N2CCCCC2)c1	i	0.25	x	x	x	x	x	x	x
COc1ccc(CNc2cccc(C)n2)c(O)c1	i	x	x	x	x	x	x	x	x
COc1ccccc1N1CCN(CCC(=O)Nc2cccc(Cl)c2)CC1	i	x	x	x	x	x	x	x	x
Cc1ccc(NC(=S)N2CC(C)OC(C)C2)cc1C (configuration not stated)	i	0.27	x	x	x	x	x	x	x
Cc1cc(=O)oc2cc(OCC(=O)Nc3ccccc3C(=O)O)ccc12	i	x	x	x	x	x	x	x	x
Oc1ccccc1CN1CCCC(N2CCN(c3cccc(C(F)(F)F)c3)CC2)C1 (configuration not stated)	i	x	x	x	x	x	x	x	x
CSc1ncc(Cl)c(C(=O)Nc2nnc(SC/C=C/c3ccccc3)s2)n1	i	5.5*	i	i	6.5*	-28	-2	-36	i
Cc1ccc(NCN2C(=O)C3C4CCC(C4)C3C2=O)cc1 (configuration not stated)	i	6.2*	i	i	-25	-35	-19	-42	x
CCOC(=O)C1(Cc2ccc(Cl)cc2)CCN(Cc2cn(CC)nc2C)CC1	i	0.44	x	x	x	x	x	x	x

Source: PubChem BioAssay
